Test results from article PMC8384837, “Expanding the binding specificity for RNA recognition by a PUF domain”.

Columns and labels:
Assay in all cases: yeast three-hybrid, YBZ-1, SC-Leu-His + 0.5 mM 3-AT, 4 days
Conditions in all cases: tags: N-Gal4 AD-HA kept; label: inside an RPR1-promoter hybrid RNA with tandem MS2 sites; ssRNA
PUM1 PUF domain R3-EWE = PUM1 PUF domain R3-EWE (Homo sapiens, UniProt Q14671 828-1176, C935E;R936W;Q939E)
How it was run: (§1)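 The interaction score is the log change in how often each variant appears, from input to selection. Frequencies came from PCR-amplified, Illumina-sequenced repeat regions of Pumilio-1 PUF domain libraries grown in strain YBZ-1 (LexA–MS2 coat fusion, HIS3 reporter) alongside matching RNA elements. Input plates were SC-Leu and selection plates were SC-Leu-His + 0.5 mM 3-AT, each for four days, and the log2 calculation used a pseudocount of 1 where a variant was absent.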

PUM1 PUF domain R1-SLR = PUM1 PUF domain R1-SLR (Homo sapiens, UniProt Q14671 828-1176, R864L;Q867R)
How it was run: as §1

PUM1 PUF domain R7-KRG = PUM1 PUF domain R7-KRG (Homo sapiens, UniProt Q14671 828-1176, S1079K;N1080R;E1083G)
How it was run: as §1

PUM1 PUF domain R7-TVG = PUM1 PUF domain R7-TVG (Homo sapiens, UniProt Q14671 828-1176, S1079T;N1080V;E1083G)
How it was run: as §1

PUM1 PUF domain R8-RGR = PUM1 PUF domain R8-RGR (Homo sapiens, UniProt Q14671 828-1176, N1122R;Y1123G;Q1126R)
How it was run: as §1

PUM1 PUF domain R5-RQC = PUM1 PUF domain R5-RQC (Homo sapiens, UniProt Q14671 828-1176, C1007R;R1008Q;Q1011C)
How it was run: as §1

PUM1 PUF domain R4-CRS = PUM1 PUF domain R4-CRS (Homo sapiens, UniProt Q14671 828-1176, N971C;H972R;Q975S)
How it was run: as §1

PUM1 PUF domain R5-CTR = PUM1 PUF domain R5-CTR (Homo sapiens, UniProt Q14671 828-1176, R1008T;Q1011R)
How it was run: as §1

PUM1 PUF domain R5-RFD = PUM1 PUF domain R5-RFD (Homo sapiens, UniProt Q14671 828-1176, C1007R;R1008F;Q1011D)
How it was run: as §1

PUM1 PUF domain R3-TRF = PUM1 PUF domain R3-TRF (Homo sapiens, UniProt Q14671 828-1176, C935T;Q939F)
How it was run: as §1

PUM1 PUF domain R3-GPT = PUM1 PUF domain R3-GPT (Homo sapiens, UniProt Q14671 828-1176, C935G;R936P;Q939T)
How it was run: as §1

PUM1 PUF domain R3-IYL = PUM1 PUF domain R3-IYL (Homo sapiens, UniProt Q14671 828-1176, C935I;R936Y;Q939L)
How it was run: as §1

PUM1 PUF domain R4-SML = PUM1 PUF domain R4-SML (Homo sapiens, UniProt Q14671 828-1176, N971S;H972M;Q975L)
How it was run: as §1

PUM1 PUF domain R5-EFR = PUM1 PUF domain R5-EFR (Homo sapiens, UniProt Q14671 828-1176, C1007E;R1008F;Q1011R)
How it was run: as §1

PUM1 PUF domain R3-LWT = PUM1 PUF domain R3-LWT (Homo sapiens, UniProt Q14671 828-1176, C935L;R936W;Q939T)
How it was run: as §1

PUM1 PUF domain R5-DRQ = PUM1 PUF domain R5-DRQ (Homo sapiens, UniProt Q14671 828-1176, C1007D)
How it was run: as §1

PUM1 PUF domain R5-KRP = PUM1 PUF domain R5-KRP (Homo sapiens, UniProt Q14671 828-1176, C1007K;Q1011P)
How it was run: as §1

PUM1 PUF domain R1-TLF = PUM1 PUF domain R1-TLF (Homo sapiens, UniProt Q14671 828-1176, S863T;R864L;Q867F)
How it was run: as §1

PUM1 PUF domain R1-RIS = PUM1 PUF domain R1-RIS (Homo sapiens, UniProt Q14671 828-1176, S863R;R864I;Q867S)
How it was run: as §1

PUM1 PUF domain R5-DHW = PUM1 PUF domain R5-DHW (Homo sapiens, UniProt Q14671 828-1176, C1007D;R1008H;Q1011W)
How it was run: as §1

Sequence of PUM1 PUF domain R5-RQC (Q14671 828-1176 C1007R/R1008Q/Q1011C): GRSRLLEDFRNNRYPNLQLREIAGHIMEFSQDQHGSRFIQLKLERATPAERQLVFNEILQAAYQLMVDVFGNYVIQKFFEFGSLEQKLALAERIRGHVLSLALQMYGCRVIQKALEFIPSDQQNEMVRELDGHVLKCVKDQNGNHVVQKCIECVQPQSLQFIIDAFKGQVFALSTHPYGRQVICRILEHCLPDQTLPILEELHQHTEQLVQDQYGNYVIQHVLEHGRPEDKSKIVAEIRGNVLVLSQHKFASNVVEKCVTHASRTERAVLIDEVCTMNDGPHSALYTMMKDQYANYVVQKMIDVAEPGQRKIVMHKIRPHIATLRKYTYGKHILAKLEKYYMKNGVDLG
Sequence of PUM1 PUF domain R5-RFD (Q14671 828-1176 C1007R/R1008F/Q1011D): as the sequence (Q14671 828-1176 C1007R/R1008Q/Q1011C) above, with Q181F, C184D counted along it
Sequence of PUM1 PUF domain R5-DRQ (Q14671 828-1176 C1007D): as the sequence (Q14671 828-1176 C1007R/R1008Q/Q1011C) above, with R180D, Q181R, C184Q counted along it
Sequence of PUM1 PUF domain R5-CTR (Q14671 828-1176 R1008T/Q1011R): as the sequence (Q14671 828-1176 C1007R/R1008Q/Q1011C) above, with R180C, Q181T, C184R counted along it
Sequence of PUM1 PUF domain R5-KRP (Q14671 828-1176 C1007K/Q1011P): as the sequence (Q14671 828-1176 C1007R/R1008Q/Q1011C) above, with R180K, Q181R, C184P counted along it
Sequence of PUM1 PUF domain R8-RGR (Q14671 828-1176 N1122R/Y1123G/Q1126R): as the sequence (Q14671 828-1176 C1007R/R1008Q/Q1011C) above, with R180C, Q181R, C184Q, N295R, Y296G, Q299R counted along it
Sequence of PUM1 PUF domain R5-DHW (Q14671 828-1176 C1007D/R1008H/Q1011W): as the sequence (Q14671 828-1176 C1007R/R1008Q/Q1011C) above, with R180D, Q181H, C184W counted along it
Sequence of PUM1 PUF domain R1-TLF (Q14671 828-1176 S863T/R864L/Q867F): as the sequence (Q14671 828-1176 C1007R/R1008Q/Q1011C) above, with S36T, R37L, Q40F, R180C, Q181R, C184Q counted along it
Sequence of PUM1 PUF domain R1-RIS (Q14671 828-1176 S863R/R864I/Q867S): as the sequence (Q14671 828-1176 C1007R/R1008Q/Q1011C) above, with S36R, R37I, Q40S, R180C, Q181R, C184Q counted along it
Sequence of PUM1 PUF domain R4-CRS (Q14671 828-1176 N971C/H972R/Q975S): as the sequence (Q14671 828-1176 C1007R/R1008Q/Q1011C) above, with N144C, H145R, Q148S, R180C, Q181R, C184Q counted along it

**Q.** Which binding signal (PUM1 PUF domain R3-EWE) does the source give for “GGCUAGAACUAGUGGAUCCCCCGGCGCCCGGCGGCUCGAGCCCGGGUAAGUGUAAGUAGUCUGCAUGCCGCCGGGCGCCAUGCCUGCAGGUCGACUCUAGAAAACAUG” here?
**A.** The binding signal was 4.74 log2 enrichment (interaction score).

**Q.** Which binding signal (PUM1 PUF domain R1-SLR) does the source give for “GGCUAGAACUAGUGGAUCCCCCGGCGCCCGGCGGCUCGAGCCCGGGUAAGUGUAAAUCGUCUGCAUGCCGCCGGGCGCCAUGCCUGCAGGUCGACUCUAGAAAACAUG” here?
**A.** The binding signal was 3.37 log2 enrichment (interaction score).

**Q.** “GGCUAGAACUAGUGGAUCCCCCGGCGCCCGGCGGCUCGAGCCCGGGUAAGUUUAAAUAGUCUGCAUGCCGCCGGGCGCCAUGCCUGCAGGUCGACUCUAGAAAACAUG” was tested. Which binding signal (PUM1 PUF domain R7-KRG) did it give?
**A.** The binding signal was 2.98 log2 enrichment (interaction score).

**Q.** What about the binding signal (PUM1 PUF domain R7-TVG) of the same sequence?
**A.** The binding signal was 4.37 log2 enrichment (interaction score).

**Q.** For “GGCUAGAACUAGUGGAUCCCCCGGCGCCCGGCGGCUCGAGCCCGGGUAAGUGUAAAUAGUCUGCAUGCCGCCGGGCGCCAUGCCUGCAGGUCGACUCUAGAAAACAUG”, which binding signal (PUM1 PUF domain R8-RGR) is on record?
**A.** Its binding signal is 1.23 log2 enrichment (interaction score).

**Q.** What about the binding signal (PUM1 PUF domain R5-RQC) of the same sequence?
**A.** The binding signal was 1.84 log2 enrichment (interaction score).

**Q.** What about the binding signal (PUM1 PUF domain R4-CRS) of the same sequence?
**A.** Its binding signal is 2.69 log2 enrichment (interaction score).

**Q.** What about the binding signal (PUM1 PUF domain R5-CTR) of the same sequence?
**A.** Its binding signal is 1.1 log2 enrichment (interaction score).

**Q.** And the binding signal (PUM1 PUF domain R5-RFD)?
**A.** The binding signal was 2.18 log2 enrichment (interaction score).

**Q.** And the binding signal (PUM1 PUF domain R3-TRF)?
**A.** Its binding signal is 4.8 log2 enrichment (interaction score).

**Q.** And the binding signal (PUM1 PUF domain R3-GPT)?
**A.** The binding signal was 2.91 log2 enrichment (interaction score).

**Q.** What about the binding signal (PUM1 PUF domain R3-IYL) of the same sequence?
**A.** Its binding signal is 4.44 log2 enrichment (interaction score).

**Q.** What about the binding signal (PUM1 PUF domain R4-SML) of the same sequence?
**A.** Its binding signal is 3.12 log2 enrichment (interaction score).

**Q.** What about the binding signal (PUM1 PUF domain R5-EFR) of the same sequence?
**A.** The binding signal was 3.42 log2 enrichment (interaction score).

**Q.** What about the binding signal (PUM1 PUF domain R3-LWT) of the same sequence?
**A.** Its binding signal is 3.77 log2 enrichment (interaction score).

**Q.** “GGCUAGAACUAGUGGAUCCCCCGGCGCCCGGCGGCUCGAGCCCGGGUAAGUCUAAAUAGUCUGCAUGCCGCCGGGCGCCAUGCCUGCAGGUCGACUCUAGAAAACAUG” was tested. Which binding signal (PUM1 PUF domain R7-KRG) did it give?
**A.** Its binding signal is 2.64 log2 enrichment (interaction score).

**Q.** Which binding signal (PUM1 PUF domain R5-DRQ) does the source give for “GGCUAGAACUAGUGGAUCCCCCGGCGCCCGGCGGCUCGAGCCCGGGUAAGUGUGAAUAGUCUGCAUGCCGCCGGGCGCCAUGCCUGCAGGUCGACUCUAGAAAACAUG” here?
**A.** The binding signal was 3.23 log2 enrichment (interaction score).

**Q.** What about the binding signal (PUM1 PUF domain R5-KRP) of the same sequence?
**A.** The binding signal was 0.17 log2 enrichment (interaction score).

**Q.** And the binding signal (PUM1 PUF domain R5-RFD)?
**A.** Its binding signal is 2.73 log2 enrichment (interaction score).

**Q.** “GGCUAGAACUAGUGGAUCCCCCGGCGCCCGGCGGCUCGAGCCCGGGUAAGUGUAAAUUGUCUGCAUGCCGCCGGGCGCCAUGCCUGCAGGUCGACUCUAGAAAACAUG” was tested. Which binding signal (PUM1 PUF domain R1-TLF) did it give?
**A.** Its binding signal is 4.45 log2 enrichment (interaction score).

**Q.** And the binding signal (PUM1 PUF domain R1-RIS)?
**A.** The binding signal was 3.81 log2 enrichment (interaction score).

**Q.** And the binding signal (PUM1 PUF domain R1-SLR)?
**A.** The binding signal was 0.57 log2 enrichment (interaction score).

**Q.** How did the binding signal (PUM1 PUF domain R5-RQC) turn out when “GGCUAGAACUAGUGGAUCCCCCGGCGCCCGGCGGCUCGAGCCCGGGUAAGUGUUAAUAGUCUGCAUGCCGCCGGGCGCCAUGCCUGCAGGUCGACUCUAGAAAACAUG” was run?
**A.** The binding signal was 4.83 log2 enrichment (interaction score).

**Q.** And the binding signal (PUM1 PUF domain R5-DHW)?
**A.** The binding signal was 3.46 log2 enrichment (interaction score).

**Q.** And the binding signal (PUM1 PUF domain R5-RFD)?
**A.** Its binding signal is 4.39 log2 enrichment (interaction score).

**Q.** “GGCUAGAACUAGUGGAUCCCCCGGCGCCCGGCGGCUCGAGCCCGGGUAAGCGUAAAUAGUCUGCAUGCCGCCGGGCGCCAUGCCUGCAGGUCGACUCUAGAAAACAUG” was tested. Which binding signal (PUM1 PUF domain R8-RGR) did it give?
**A.** The binding signal was 2.53 log2 enrichment (interaction score).

**Q.** How did the binding signal (PUM1 PUF domain R5-DRQ) turn out when “GGCUAGAACUAGUGGAUCCCCCGGCGCCCGGCGGCUCGAGCCCGGGUAAGUGUCAAUAGUCUGCAUGCCGCCGGGCGCCAUGCCUGCAGGUCGACUCUAGAAAACAUG” was run?
**A.** Its binding signal is 3.34 log2 enrichment (interaction score).

**Q.** And the binding signal (PUM1 PUF domain R5-RQC)?
**A.** Its binding signal is 4.74 log2 enrichment (interaction score).

**Q.** What about the binding signal (PUM1 PUF domain R5-KRP) of the same sequence?
**A.** Its binding signal is 2.24 log2 enrichment (interaction score).

**Q.** And the binding signal (PUM1 PUF domain R5-CTR)?
**A.** Its binding signal is 4.38 log2 enrichment (interaction score).

**Q.** And the binding signal (PUM1 PUF domain R5-RFD)?
**A.** The binding signal was 4.17 log2 enrichment (interaction score).

**Q.** And the binding signal (PUM1 PUF domain R5-EFR)?
**A.** Its binding signal is 1.31 log2 enrichment (interaction score).

**Q.** What does the source list for “GGCUAGAACUAGUGGAUCCCCCGGCGCCCGGCGGCUCGAGCCCGGGUAAGUGUAAUUAGUCUGCAUGCCGCCGGGCGCCAUGCCUGCAGGUCGACUCUAGAAAACAUG”?
**A.** binding signal (PUM1 PUF domain R3-TRF): 0.63 log2 enrichment (interaction score); binding signal (PUM1 PUF domain R3-GPT): 2.69 log2 enrichment (interaction score); binding signal (PUM1 PUF domain R3-LWT): 4.05 log2 enrichment (interaction score); binding signal (PUM1 PUF domain R3-EWE): 4.69 log2 enrichment (interaction score)
